Screening data: PubChem BioAssay, National Center for Advancing Translational Sciences (NCATS)
An excerpt weighted towards active compounds, which were near 7.3% of everything screened.
SMN2 splice enh – qHTS Assay for Enhancers of SMN2 Splice Variant Expression; AID 1458, 2008; HEK293 SMN2-luciferase splicing reporter, luminescence, 30-36 h; 2.8% of 210,000 active; Potency, µM (highest dose often 46.1 µM), for inactives: top-dose activity change, positive = activation, usual class: activators; further: % of control where 0% means no effect; nearly all actives have a fitted effect of over 55% in size
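HEK293 cells carry an SMN2 […]–luciferase reporter in which exon 7 inclusion puts luciferase in frame. Cells were plated 10-12 h before compound addition, then incubated 30-36 h at 37C. ONE-Glo luminescence was read; sodium butyrate at 4.5 mM final served as control.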
NPC1 promoter act – qHTS Assay for NPC1 Promoter Activators | Huh7 NPC1 promoter luciferase reporter, 24 h | Potency, µM (highest dose often 9.22 µM), for the others: top-dose activation, hits mostly activators | 2.4% of 320,000 active | AID 485313, 2010; further: % of control where 0% means no effect; nearly all actives have a fitted effect of over 60% in size
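Luciferase expression driven by the NPC1 promoter was measured in stably transfected Huh7 cells after a 24 h compound incubation, using a luciferase reagent and a luminescence read.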
FLuc counter – qHTS profiling assay for firefly luciferase inhibitor/activator using purifed enzyme and Km concentrations of substrates (counterscreen for miR-21 project). 6.9% of 360,000 active. Potency, µM (series often up to 57.5 µM), for inactives: at the top dose activity change, negative = inhibition, most hits filed as inhibitors. purified FLuc, Km substrates, luminescence inhibition. Luciferin 4-monooxygenase (Photinus pyralis), P08659. AID 588342, 2011;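 further: plate controls were vehicle for no effect and reference inhibitor for full effect; nearly all actives have a fitted effect of over 55% in size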
Target sequence (P08659 whole entry, looked up): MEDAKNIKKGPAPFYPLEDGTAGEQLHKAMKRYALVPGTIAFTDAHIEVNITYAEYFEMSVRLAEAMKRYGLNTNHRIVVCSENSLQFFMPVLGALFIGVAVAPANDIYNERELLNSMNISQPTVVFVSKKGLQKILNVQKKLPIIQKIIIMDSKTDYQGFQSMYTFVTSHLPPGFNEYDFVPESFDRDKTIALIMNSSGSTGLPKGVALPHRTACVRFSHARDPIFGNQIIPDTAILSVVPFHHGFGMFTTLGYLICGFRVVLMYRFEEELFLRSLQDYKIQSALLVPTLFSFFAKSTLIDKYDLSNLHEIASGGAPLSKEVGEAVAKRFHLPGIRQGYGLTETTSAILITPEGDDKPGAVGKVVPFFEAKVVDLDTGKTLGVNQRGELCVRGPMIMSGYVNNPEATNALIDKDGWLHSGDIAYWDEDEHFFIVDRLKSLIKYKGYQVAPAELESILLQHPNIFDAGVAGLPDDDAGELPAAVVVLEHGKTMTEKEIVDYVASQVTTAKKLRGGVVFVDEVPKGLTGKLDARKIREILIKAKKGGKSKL
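Purified P. pyralis luciferase, 10 nM final, with Km-level 10 uM D-luciferin and 10 uM ATP in 50 mM Tris acetate pH 7.5, 10 mM Mg acetate, 0.01% Tween-20, 0.05% BSA; 6-point qHTS titration about 60 µM downward; luminescence read.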
Rab9 prom act – qHTS Assay for Rab9 Promoter Activators | Potency, µM (titrated, usually from 9.22 µM), without a hit: top-dose activation, negative = inhibition, most hits filed as activators | 2.8% of 320,000 active | Huh7 Rab9 promoter-luciferase reporter, luminescence, 24 h | AID 485297, 2010; further: % of control where 0% means no effect; nearly all actives have a fitted effect of over 60% in size
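Steps: seed 1500 Huh7 Rab9-luc cells per well, rest 2 h at 37 °C; add compound in DMSO; incubate 24 h; add luciferase reagent, 10 min ambient; read luminescence.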
ELG1 genotoxic – qHTS screen for small molecules that induce genotoxicity in human embryonic kidney (HEK293T) cells expressing luciferase-tagged ELG1; HEK293T ELG1-luciferase reporter, luminescence, 16 h; 1.3% of 330,000 active; Potency, µM (doses to about 46 µM), for inactives: at the top dose activity change, positive = activation, most hits filed as activators; further: % of control where 0% means no effect; nearly all actives have a fitted effect of over 60% in size
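16 hr compound incubation (37 °C, 5% CO2) of HEK293T cells carrying luciferase-tagged ELG1; luciferase then measured by ONE-Glo luminescence after 30 min at RT.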
Luc counter – Counterscreen for Luciferase (Kinase-Glo TM) Inhibition; Luciferin 4-monooxygenase (Photuris pensylvanica), Q27757; 0.28% of 200,000 active; Potency, µM (doses to about 38.3 µM), for the others: at the highest dose activity change, negative = inhibition, actives largely listed as inhibitors; Kinase-Glo luciferase, ATP luminescence, 8 min; AID 1379, 2008; further: on the % scale 0 is the no-effect control and ±100 the full control effect; nearly all actives have a fitted effect of over 60% in size
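Compound is pinned into ATP-containing buffer (10 uM ATP, imidazole pH 7.2, 7 mM MgCl2). Kinase-Glo luciferase reagent is then added. Light output is recorded following an 8-min room-temperature incubation.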
Active calls of the source: *; ? = inconclusive; . = not tested or not shown; [ ] = remark or other dose. The call rests on the fitted dose curve; in most records, active means well fitted curve in the direction sought with a large enough effect; inconclusive means small, poorly fitted or top-dose-only effect, or another doubt; inactive means no such curve, though single readings can be large; an effect the other way counts as inactive or inconclusive. Potency means the concentration at half of the fitted maximal effect.

SMILES | SMN2 splice enh | NPC1 promoter act | FLuc counter | Rab9 prom act | ELG1 genotoxic | Luc counter
CCOc1cccc(C(=O)Nc2cccc(-c3nnc(-c4ccccc4)o3)c2)c1 | -15% | 1% | 6.7µM* | 6% | -9% | -6%
COc1cc(C(=O)N(CCCN(C)C)c2nc3c(OC)cccc3s2)cc(OC)c1OC | . | . | -3% | . | . | .
COc1ccc(C(=O)NC(=S)Nc2nc(C)cc(C)n2)cc1Br | . | ? | 15µM* | ? | -1% | .
NC(=O)c1ccccc1N/C=C/C(=O)c1ccc(Cl)cc1Cl | 1µM* | 0.79µM* | 0.19µM* | 0.5µM* | ? | 11µM*
Cc1ccccc1Cn1c(SCc2ccc(C(=O)NC(C)c3ccccc3)cc2)nc2ccncc21 (stereo not given) | -15% | . | -10% | . | . | .
Cc1ccc(C)c(NC(=O)C(=O)NCCc2csc(-c3cccc(F)c3)n2)c1 | . | . | -3% | . | . | .
Cc1cccc2c1N(CCOc1ccc(C(C)(C)C)cc1)C(=O)C2=O | -7% | 0% | ? | 14% | -1% | -1%
O=C(N/N=C/c1ccccc1O)NC12CC3CC(CC(C3)C1)C2 | . | ? | 21µM* | 6.3µM* | ? | .
CC(CN(C)C)NC(=O)c1ccc(-n2c(=O)c(=O)[nH]c3ccccc32)cc1 (stereo not given) | . | . | . | . | . | -3%
O=C(O)c1cccc(NC(=O)c2cn(-c3ccccc3)nc2-c2ccc([N+](=O)[O-])cc2)c1 | . | -8% | 17µM* | 0% | 0% | .
CCOC(=O)CSCc1nc(-c2ccc(Cl)cc2)oc1C | -19% | 2% | 17µM* | -8% | 3% | 12%
COc1ccc(OC)c(-c2csc(NC(=O)c3ccc(OCC4CCCO4)cc3)n2)c1 (stereo not given) | -25% | -4% | 1.5µM* | -25% | -4% | -1%
CC(=O)c1ccc(N2CCN(C(=O)c3cc(-c4ccc5c(c4)OCO5)nc4ccccc34)CC2)cc1 | ? | 6% | 7.6µM* | 11% | -11% | -10%
Cc1ccc(C(=O)NCCc2csc(C)n2)cc1 | 14µM* | ? | 9.5µM* | 3.2µM* | 18µM* | 0%
CC1=CC(=O)OC1Cc1ccc2ccccc2n1 (stereo not given) | 6% | . | . | . | . | ?
COc1ccc(-c2cc(C(=O)N3CCN(c4ccccc4)CC3)no2)cc1 | ? | 2.8µM* | 6.7µM* | ? | ? | .
Nn1c(SCc2c(F)cccc2F)nnc1-c1ccccn1 | . | 2µM* | 13µM* | 3.2µM* | 16µM* | .
Cc1ccn2cc(-c3ccc4c(c3)NC(=O)CO4)nc2c1 | 5.6µM* | 1.3µM* | 2.4µM* | 0.56µM* | ? | -17%
Cc1cc(C(=O)CSc2nc3ccccc3[nH]2)c(C)n1CC1CCCO1 (stereo not given) | -53% | ? | 0.54µM* | ? | -10% | 0%
COc1ccc(N=Cc2c(O)[nH]c3ccccc23)cc1 | 13µM* | 1.6µM* | 2.7µM* | 1.6µM* | ? | -5%
Cc1cc(=O)n(Cc2c(F)cccc2Cl)c2c1c(C)nn2-c1cccc(F)c1 | . | . | 0% | . | . | .
COc1ccc(-c2cc(C(=O)NCc3cccnc3)no2)cc1 | 7% | ? | 12µM* | ? | 13% | -10%
Cc1ccccc1NS(=O)(=O)c1ccc2[nH]cc(C(=O)NCCc3ccccc3)c(=O)c2c1 | . | 1% | ? | -3% | . | .
COc1ccc(C(=O)Nc2ccc(C3(C#N)CCCC3)cc2)cc1 | -1% | 14% | 4.8µM* | 21% | 0% | -1%
COc1ccccc1C(=O)Nc1ccc2c(c1)nc(CCNC(=O)c1ccccc1)n2C | . | -19% | 15µM* | 2% | -10% | .
SMILES | SMN2 splice enh | NPC1 promoter act | FLuc counter | Rab9 prom act | ELG1 genotoxic | Luc counter
CNC(=O)COc1ccc(NC(=O)CCn2nc(-c3ccc(C)cc3)c3ccccc3c2=O)cc1 | 11% | . | 6% | . | . | .
COC(=O)C1C(O)CC[C@H]2CN3CCc4c([nH]c5ccccc45)C3C[C@H]12 (stereo not given in full) | 1% | . | . | . | . | 0%
Cc1cc(C(=O)CSc2nc3ccccc3o2)c(C)n1CC1CCCO1 (stereo not given) | -89% | 0.71µM* | 1.3µM* | 0.79µM* | 2% | -2%
CCOC(=O)Cn1c(=O)oc2cc(S(=O)(=O)N3CCN(c4ccc(Cl)cc4)CC3)ccc21 | 4% | . | 1% | . | . | .
Fc1cccc(/C=N/Nc2ccc3ccccc3n2)c1 | 2.5µM* | 1.1µM* | 0.48µM* | ? | ? | -3%
Cc1cc(C)nc(N/N=C/C=C/c2ccccc2)n1 | 1% | -2% | ? | 7% | 1% | 1%
CCOc1ccc(CNC(=O)c2cc3oc4ccccc4c3n2C)cc1 | 25µM* | 7% | -6% | -1% | -9% | -6%
O=C(CSc1nc2ccccc2nc1Cc1ccc(Cl)cc1)N1CCc2ccccc21 | . | . | -2% | . | . | .
CC(C)c1ccc(-c2noc(SCC(=O)N3CCN(c4ccc(F)cc4)CC3)n2)cc1 | . | . | -14% | . | . | .
Cc1cc(O)c(NC(=O)c2ccc(Br)o2)cc1C | 14µM* | 20% | ? | 17% | ? | -7%
O[C@H](CNc1ccccn1)c1ccccc1 | -9%[9.22 µM] | . | . | . | . | -2%[7.66 µM]
CCCCS(=O)(=O)CC(O)CSc1nc(-c2ccc(C)cc2)cc(-c2ccccc2)c1C#N (stereo not given) | -10% | . | -19% | . | . | .
CCN(CC)C(=O)CSc1nc2ccc(NC(=O)CSc3nccn3C)cc2s1 | -41% | 9% | 19µM* | 1% | -5% | 5%
CCc1ccc(Nc2nnc(-c3cc4cc(OC)ccc4oc3=O)s2)cc1 | . | . | -4% | . | . | .
CCN(CC)c1ccc(C(=O)OCC(=O)Nc2ncccn2)cc1 | . | . | . | . | -2% | .
COc1ccccc1CN1CCNC(=O)C1=O | . | . | -1% | . | . | .
O=C(Nc1cccc(-c2cn3cccnc3n2)c1)Nc1ccccc1F | -8% | -4% | 13µM* | ? | -12% | -2%
CC(C)Cc1nn2c(=O)cc(COC(=O)c3ccccc3NC(=O)c3ccccc3)nc2s1 | . | . | -13% | . | . | .
CN(C)c1ccc(NC(=O)c2sc(SCC(=O)Nc3nccs3)nc2N)cc1 | 69% | 25% | 1.9µM* | ? | ? | -5%
Cn1c(SCc2ccccc2)nnc1-c1c[nH]c2ccccc12 | ? | ? | 17µM* | ? | 15µM* | 1%
CCN1CCc2c(sc(-n3cccc3)c2C(CCC(C)C)NC(=O)NCCC(=O)OC)C1 (stereo not given) | . | . | -7% | . | . | .
